According to the supplement of paper PMC10849652:
Of roughly 7,900 targets only a part is listed; those with a hit were picked by preference. About 0.6% of all pairs of compound and target were hits.

Compound: O=C(CCCCCCC(=O)Nc1ccccc1)NO [vorinostat]
Assay: log2 fold change, soluble protein after heating vs DMSO (PISA); higher = thermal stabilisation; K562 cells, 10 uM, 30 min; active = over 0.2 and 3.5 SD of the protein, either way, in both replicates (recomputed)
How it was run: (§1)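 K562 cells (2×10^6 cells/mL) were treated with 10 μM compound for 30 min, and aliquots were heated for 3 min over 48°C-58°C. Pooled aliquots were extracted in PBS with 0.5% NP-40 at 4°C, and the supernatant after 21,000xg for 90 min was measured by TMTpro 16plex LC-MS/MS with channel sums equalised. Reported thermal stability, relative to control samples and from duplicates, is a log2 fold change.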

Sequence of UniProt O94925 (O94925 whole entry, looked up): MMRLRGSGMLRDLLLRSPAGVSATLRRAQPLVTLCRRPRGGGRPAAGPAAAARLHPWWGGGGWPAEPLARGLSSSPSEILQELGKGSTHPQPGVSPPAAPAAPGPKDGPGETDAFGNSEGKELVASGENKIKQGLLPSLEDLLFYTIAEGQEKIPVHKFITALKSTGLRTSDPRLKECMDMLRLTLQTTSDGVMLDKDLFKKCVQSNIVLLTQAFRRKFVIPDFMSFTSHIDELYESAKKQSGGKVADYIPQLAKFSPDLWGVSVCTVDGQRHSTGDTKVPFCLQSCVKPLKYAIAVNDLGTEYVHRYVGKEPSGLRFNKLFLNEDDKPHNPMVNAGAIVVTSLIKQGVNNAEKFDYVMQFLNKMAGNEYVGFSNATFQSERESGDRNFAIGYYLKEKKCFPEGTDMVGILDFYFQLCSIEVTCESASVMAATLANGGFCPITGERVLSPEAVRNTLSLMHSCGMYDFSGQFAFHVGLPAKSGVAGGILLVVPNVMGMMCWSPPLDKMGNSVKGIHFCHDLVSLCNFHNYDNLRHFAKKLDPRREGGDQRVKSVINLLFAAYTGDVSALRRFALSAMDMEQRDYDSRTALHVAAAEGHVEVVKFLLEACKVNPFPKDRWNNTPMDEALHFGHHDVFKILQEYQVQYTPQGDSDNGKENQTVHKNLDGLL
Sequence of UniProt Q14527 (Q14527 whole entry, looked up): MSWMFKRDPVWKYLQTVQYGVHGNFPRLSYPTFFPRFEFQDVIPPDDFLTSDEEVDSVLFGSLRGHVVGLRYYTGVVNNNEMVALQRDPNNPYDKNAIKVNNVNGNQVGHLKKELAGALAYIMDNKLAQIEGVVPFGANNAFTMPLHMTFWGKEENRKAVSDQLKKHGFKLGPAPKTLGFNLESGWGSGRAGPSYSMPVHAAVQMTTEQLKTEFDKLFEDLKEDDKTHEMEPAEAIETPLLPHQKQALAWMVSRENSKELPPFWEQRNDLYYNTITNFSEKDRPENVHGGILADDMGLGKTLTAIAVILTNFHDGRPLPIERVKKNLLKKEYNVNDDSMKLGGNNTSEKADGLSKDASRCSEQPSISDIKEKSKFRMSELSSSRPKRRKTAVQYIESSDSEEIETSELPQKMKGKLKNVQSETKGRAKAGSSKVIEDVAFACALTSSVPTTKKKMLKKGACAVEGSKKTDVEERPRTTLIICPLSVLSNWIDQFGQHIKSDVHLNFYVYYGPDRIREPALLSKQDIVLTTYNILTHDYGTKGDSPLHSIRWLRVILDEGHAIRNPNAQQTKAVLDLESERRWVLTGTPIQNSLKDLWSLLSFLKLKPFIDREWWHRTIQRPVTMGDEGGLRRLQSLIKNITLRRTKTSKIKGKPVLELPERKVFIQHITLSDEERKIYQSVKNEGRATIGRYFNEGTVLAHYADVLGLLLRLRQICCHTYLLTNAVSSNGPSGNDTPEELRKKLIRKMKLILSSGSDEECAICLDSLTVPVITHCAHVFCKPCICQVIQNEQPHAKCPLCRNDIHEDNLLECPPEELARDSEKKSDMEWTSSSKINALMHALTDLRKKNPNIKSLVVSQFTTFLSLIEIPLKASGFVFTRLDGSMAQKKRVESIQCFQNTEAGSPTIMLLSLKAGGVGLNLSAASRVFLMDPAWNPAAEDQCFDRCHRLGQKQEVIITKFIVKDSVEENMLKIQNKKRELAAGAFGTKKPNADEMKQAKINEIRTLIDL
Sequence of UniProt P36969 (P36969 whole entry, looked up): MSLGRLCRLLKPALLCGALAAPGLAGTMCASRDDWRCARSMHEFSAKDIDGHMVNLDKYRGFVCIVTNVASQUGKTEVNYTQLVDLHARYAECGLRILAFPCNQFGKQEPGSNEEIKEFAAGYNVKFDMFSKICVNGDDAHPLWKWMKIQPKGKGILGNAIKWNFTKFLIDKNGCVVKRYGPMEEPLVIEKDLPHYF
Sequence of UniProt P50213 (P50213 whole entry, looked up): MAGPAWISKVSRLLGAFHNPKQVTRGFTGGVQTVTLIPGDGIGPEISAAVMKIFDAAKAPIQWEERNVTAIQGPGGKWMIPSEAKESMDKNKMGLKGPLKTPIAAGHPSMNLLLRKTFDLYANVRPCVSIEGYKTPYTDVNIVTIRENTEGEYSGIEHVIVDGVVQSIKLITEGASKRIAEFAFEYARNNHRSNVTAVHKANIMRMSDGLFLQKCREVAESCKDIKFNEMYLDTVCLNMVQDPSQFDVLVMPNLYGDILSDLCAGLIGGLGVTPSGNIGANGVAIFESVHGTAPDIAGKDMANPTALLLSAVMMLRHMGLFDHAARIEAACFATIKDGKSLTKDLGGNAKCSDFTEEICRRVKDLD
Sequence of UniProt P0C0S5 (P0C0S5 whole entry, looked up): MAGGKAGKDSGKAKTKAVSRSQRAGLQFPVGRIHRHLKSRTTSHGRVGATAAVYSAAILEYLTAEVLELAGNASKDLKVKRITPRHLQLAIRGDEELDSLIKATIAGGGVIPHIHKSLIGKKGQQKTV
Sequence of UniProt Q86VS8 (Q86VS8 whole entry, looked up): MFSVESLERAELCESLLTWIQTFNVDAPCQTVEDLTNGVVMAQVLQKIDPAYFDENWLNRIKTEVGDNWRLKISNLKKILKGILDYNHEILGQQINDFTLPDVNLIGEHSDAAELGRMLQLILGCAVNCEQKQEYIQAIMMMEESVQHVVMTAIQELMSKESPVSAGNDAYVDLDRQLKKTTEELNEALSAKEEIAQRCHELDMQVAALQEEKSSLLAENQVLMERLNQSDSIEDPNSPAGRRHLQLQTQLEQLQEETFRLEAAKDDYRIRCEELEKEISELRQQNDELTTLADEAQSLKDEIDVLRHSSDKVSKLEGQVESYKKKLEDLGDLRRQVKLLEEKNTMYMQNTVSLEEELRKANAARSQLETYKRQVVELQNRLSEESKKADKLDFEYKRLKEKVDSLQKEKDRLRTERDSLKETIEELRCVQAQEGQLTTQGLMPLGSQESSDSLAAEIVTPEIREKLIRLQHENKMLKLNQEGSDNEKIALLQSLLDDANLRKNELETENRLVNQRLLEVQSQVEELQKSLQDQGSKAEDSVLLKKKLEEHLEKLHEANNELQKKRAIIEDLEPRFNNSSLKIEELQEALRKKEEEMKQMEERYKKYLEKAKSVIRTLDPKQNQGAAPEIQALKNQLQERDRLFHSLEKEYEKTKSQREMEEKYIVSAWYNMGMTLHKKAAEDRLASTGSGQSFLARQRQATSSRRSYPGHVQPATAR
Sequence of UniProt Q9BYC5 (Q9BYC5 whole entry, looked up): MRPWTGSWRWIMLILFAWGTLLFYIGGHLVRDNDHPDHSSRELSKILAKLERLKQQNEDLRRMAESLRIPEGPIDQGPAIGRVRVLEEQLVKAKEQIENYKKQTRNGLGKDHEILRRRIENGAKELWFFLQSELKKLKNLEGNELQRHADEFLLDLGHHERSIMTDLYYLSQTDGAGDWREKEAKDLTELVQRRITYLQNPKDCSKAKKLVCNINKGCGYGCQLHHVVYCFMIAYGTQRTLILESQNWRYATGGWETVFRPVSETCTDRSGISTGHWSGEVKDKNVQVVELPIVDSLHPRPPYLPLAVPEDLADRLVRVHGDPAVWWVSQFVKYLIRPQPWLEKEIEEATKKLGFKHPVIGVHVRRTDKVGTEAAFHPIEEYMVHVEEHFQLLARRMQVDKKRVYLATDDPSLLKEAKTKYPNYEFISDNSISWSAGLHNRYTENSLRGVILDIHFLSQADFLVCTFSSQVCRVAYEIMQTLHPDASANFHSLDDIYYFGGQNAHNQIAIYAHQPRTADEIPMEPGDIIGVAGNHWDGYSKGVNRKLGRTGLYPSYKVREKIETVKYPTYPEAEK
Sequence of UniProt O43824 (O43824 whole entry, looked up): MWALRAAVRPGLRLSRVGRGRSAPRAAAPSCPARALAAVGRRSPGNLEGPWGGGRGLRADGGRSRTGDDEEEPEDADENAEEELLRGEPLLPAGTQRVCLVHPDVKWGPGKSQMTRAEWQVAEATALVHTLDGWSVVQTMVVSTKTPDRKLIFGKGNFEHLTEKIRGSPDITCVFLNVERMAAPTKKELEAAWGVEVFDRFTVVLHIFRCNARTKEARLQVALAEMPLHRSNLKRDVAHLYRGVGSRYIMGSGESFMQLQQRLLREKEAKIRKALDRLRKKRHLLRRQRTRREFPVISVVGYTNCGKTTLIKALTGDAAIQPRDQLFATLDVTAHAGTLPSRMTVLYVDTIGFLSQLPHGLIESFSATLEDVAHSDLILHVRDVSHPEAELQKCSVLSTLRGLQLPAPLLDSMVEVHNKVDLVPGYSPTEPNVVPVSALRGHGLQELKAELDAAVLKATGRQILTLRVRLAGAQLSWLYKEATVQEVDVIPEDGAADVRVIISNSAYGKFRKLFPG
Sequence of UniProt Q96HJ9 (Q96HJ9 whole entry, looked up): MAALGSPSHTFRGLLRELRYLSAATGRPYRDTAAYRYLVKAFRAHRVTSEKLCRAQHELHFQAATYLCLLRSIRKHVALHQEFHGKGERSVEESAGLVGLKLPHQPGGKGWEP
Sequence of UniProt Q9Y3D6 (Q9Y3D6 whole entry, looked up): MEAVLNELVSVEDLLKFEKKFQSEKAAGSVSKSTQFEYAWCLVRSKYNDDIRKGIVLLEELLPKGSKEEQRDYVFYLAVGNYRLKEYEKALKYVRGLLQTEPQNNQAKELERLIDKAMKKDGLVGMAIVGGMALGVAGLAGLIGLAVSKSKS
Sequence of UniProt O76003 (O76003 whole entry, looked up): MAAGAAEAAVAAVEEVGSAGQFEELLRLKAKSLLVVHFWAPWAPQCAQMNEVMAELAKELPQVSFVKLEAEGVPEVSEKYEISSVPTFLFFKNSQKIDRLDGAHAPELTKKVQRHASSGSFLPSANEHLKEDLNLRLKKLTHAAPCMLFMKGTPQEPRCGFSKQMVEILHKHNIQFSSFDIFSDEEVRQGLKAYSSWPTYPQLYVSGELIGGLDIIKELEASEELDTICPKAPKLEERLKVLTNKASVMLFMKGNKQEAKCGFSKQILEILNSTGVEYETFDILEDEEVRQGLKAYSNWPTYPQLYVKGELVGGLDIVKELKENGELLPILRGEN
Sequence of UniProt P60520 (P60520 whole entry, looked up): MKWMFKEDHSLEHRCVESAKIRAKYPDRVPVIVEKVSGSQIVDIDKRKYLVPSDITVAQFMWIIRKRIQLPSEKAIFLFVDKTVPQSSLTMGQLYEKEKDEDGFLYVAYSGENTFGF

log2 fold change, inactive:
FHOD1 (UniProt Q9Y613) 0.034
GPD1 (UniProt P21695) -0.035
GUK1 isoform 2 (UniProt Q16774) -0.002
H2AZ1 (UniProt P0C0S5) 0.19
GABARAPL2 (UniProt P60520) 0.063
HLTF (UniProt Q14527) -0.012
FMC1 (UniProt Q96HJ9) -0.054
GALNT11 (UniProt Q8NCW6) 0.01
HMOX2 (UniProt P30519) 0.029
GUSB (UniProt P08236) 0.049
FBXO3 (UniProt Q9UK99) 0.011
GHDC (UniProt Q8N2G8) -0.023
GLUL (UniProt P15104) 0.04
HNRNPK isoform 2 (UniProt P61978) 0.065
HOOK3 (UniProt Q86VS8) 0.056
GLRX3 (UniProt O76003) -0.013
HIST2H3A (UniProt Q71DI3) 0.442
GLS (UniProt O94925) 0.022
IDH3A (UniProt P50213) -0.029
HDDC2 (UniProt Q7Z4H3) -0.036
GTF3C4 (UniProt Q9UKN8) -0.103
IFI30 (UniProt P13284) 0.03
FOXO3 (UniProt O43524) 0.222
GOPC (UniProt Q9HD26) -0.038
GPX4 (UniProt P36969) -0.082
FUT8 (UniProt Q9BYC5) -0.001
HADHA (UniProt P40939) -0.059
GAGE12F (UniProt P0CL80) 0.024
GTPBP6 (UniProt O43824) -0.1
GCDH (UniProt Q92947) 0.103
FIS1 (UniProt Q9Y3D6) -0.027
FERMT3 (UniProt Q86UX7) 0.026
HDHD2 (UniProt Q9H0R4) -0.018

Compound: O=C(CCCCCCNC(=O)c1cnc(N(c2ccccc2)c2ccccc2Cl)nc1)NO [citarinostat]
Assay: as above
How it was run: as §1

log2 fold change, active:
GPX4 (UniProt P36969) -0.391

log2 fold change, inactive:
FHOD1 (UniProt Q9Y613) -0.073
GUK1 isoform 2 (UniProt Q16774) 0.031
H2AZ1 (UniProt P0C0S5) -0.058
GABARAPL2 (UniProt P60520) 0.041
HLTF (UniProt Q14527) 0.008
FMC1 (UniProt Q96HJ9) 0.044
GALNT11 (UniProt Q8NCW6) 0.079
HMOX2 (UniProt P30519) 0.023
GUSB (UniProt P08236) 0.148
FBXO3 (UniProt Q9UK99) 0.016
FCHO1 (UniProt O14526) -0.086
GHDC (UniProt Q8N2G8) 0.045
GLUL (UniProt P15104) -0.024
HNRNPK isoform 2 (UniProt P61978) 0.05
HOOK3 (UniProt Q86VS8) -0.022
GLRX3 (UniProt O76003) 0.014
HIST2H3A (UniProt Q71DI3) 0.006
GLS (UniProt O94925) 0.068
IDH3A (UniProt P50213) 0.023
HDDC2 (UniProt Q7Z4H3) 0.032
GTF3C4 (UniProt Q9UKN8) 0.04
IFI30 (UniProt P13284) 0.059
FOXO3 (UniProt O43524) 0.002
FUT8 (UniProt Q9BYC5) 0.108
HADHA (UniProt P40939) 0.018
GAGE12F (UniProt P0CL80) 0
GTPBP6 (UniProt O43824) 0.093
GCDH (UniProt Q92947) 0.025
IFITM3 (UniProt Q01628) 0.232
FIS1 (UniProt Q9Y3D6) 0.051
FERMT3 (UniProt Q86UX7) 0.067
HDHD2 (UniProt Q9H0R4) 0.033

Compound: O=C(O)c1ccc2c(c1)nc(Nc1cccc(Cl)c1)c1ccncc12 [silmitasertib]
Assay: as above
How it was run: as §1

log2 fold change, inactive:
FHOD1 (UniProt Q9Y613) 0.177
GPD1 (UniProt P21695) -0.16
GUK1 isoform 2 (UniProt Q16774) 0.044
H2AZ1 (UniProt P0C0S5) 0
GABARAPL2 (UniProt P60520) -0.049
HLTF (UniProt Q14527) -0.095
FMC1 (UniProt Q96HJ9) 0.006
GALNT11 (UniProt Q8NCW6) 0.027
HMOX2 (UniProt P30519) 0
GUSB (UniProt P08236) -0.011
FBXO3 (UniProt Q9UK99) -0.003
FCHO1 (UniProt O14526) -0.24
GHDC (UniProt Q8N2G8) 0.001
GLUL (UniProt P15104) 0.032
HNRNPK isoform 2 (UniProt P61978) -0.017
HOOK3 (UniProt Q86VS8) 0.101
GLRX3 (UniProt O76003) 0.034
HIST2H3A (UniProt Q71DI3) -0.084
GLS (UniProt O94925) 0.008
IDH3A (UniProt P50213) -0.034
HDDC2 (UniProt Q7Z4H3) -0.032
GTF3C4 (UniProt Q9UKN8) 0.03
IFI30 (UniProt P13284) -0.052
FOXO3 (UniProt O43524) -0.136
GOPC (UniProt Q9HD26) 0.029
GPX4 (UniProt P36969) 0.004
FUT8 (UniProt Q9BYC5) 0.013
HADHA (UniProt P40939) -0.1
GAGE12F (UniProt P0CL80) 0.01
GTPBP6 (UniProt O43824) -0.115
GCDH (UniProt Q92947) -0.05
IFITM3 (UniProt Q01628) -0.111
FIS1 (UniProt Q9Y3D6) -0.017
FERMT3 (UniProt Q86UX7) -0.001
HDHD2 (UniProt Q9H0R4) -0.007
